In test [1] the target is Rap guanine nucleotide exchange factor 3 (Homo sapiens) (UniProt O95398). Nature of the test: Confirmatory qHTS for antagonist of cAMP-regulated guanine nucleotide exchange factor 3 (EPAC1) (AID 1645880). Further: nearly all actives have a fitted effect of over 55% in size. Further: potency means the concentration at half of the fitted maximal effect. The essentials:
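Nucleotide exchange uses 100 nM EPAC1, 250 nM RAP1B-BODIPY-GDP and 50 uM GDP, with compounds in a concentration-titration series. After 5 min at room temperature, fluorescence (480 nm ex/540 nm em) is read every 5 min for 30 min. Data are normalized to control ATA and DMSO.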
For orientation: In qHTS, concentration-response curves come from the screen itself.

Test [2] has the same target. Nature of the test: Confirmatory qHTS for agonist of cAMP-regulated guanine nucleotide exchange factor 3 (EPAC1) (AID 1645881). Further: nearly all actives have a fitted effect of over 75% in size. Further: potency means the concentration at half of the fitted maximal effect.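 On activation: EPAC1 catalysed release of BODIPY-GDP from Rap1B seen as fluorescence loss; 100% = effect of cAMP agonist control.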
The target in test [3] is Rap guanine nucleotide exchange factor 4 (Homo sapiens) (UniProt Q8WZA2). Nature of the test: Confirmatory qHTS for agonist of cAMP-regulated guanine nucleotide exchange factor 4 (EPAC2) (AID 1645884).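 Further: nucleotide exchange releases bodipy-GDP from Rap1 and this lowers its fluorescence; nearly all actives have a fitted effect of over 65% in size.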 Further: potency means the concentration at half of the fitted maximal effect. On activation: on the % scale 0 is the no-effect control and ±100 the full control effect.
Test [4] has the same target. Nature of the test: Confirmatory qHTS for antagonist of cAMP-regulated guanine nucleotide exchange factor 4 (EPAC2) (AID 1645885). Further: nearly all actives have a fitted effect of over 25% in size. Further: potency means the concentration at half of the fitted maximal effect. On activity change, negative = inhibition: on the % scale 0 is the no-effect control and ±100 the full control effect.
The target in test [5] is Rap guanine nucleotide exchange factor 3 (Homo sapiens) (UniProt O95398). Nature of the test: Counterscreen qHTS for antagonist of cAMP-regulated guanine nucleotide exchange factor 3 (EPAC1) (AID 1645888).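 Further: fluorescence loss as bound BODIPY-GDP is released from Rap1B; % of control where 0% means no effect.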 The essentials:
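Rap1B–BODIPY-GDP (250 nM) with 50 uM GDP; compounds pin-transferred to 9.74 nM–152 uM final (activator) or from 7.32 nM upwards (inhibitor). Fluorescence Ex/Em 480/540 nm read at 5 and 30 min, then after adding cAMP or buffer, at room temperature.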
(In general: The purpose of a counterscreen is to sort out artefacts and off-target activity.)

SMILES strings stand for the structures. Records with an inconclusive call do not appear. Unmarked numbers belong to inactive results. Activity calls are given as the source filed them. The call rests on the fitted dose curve; in most records, active means well fitted curve in the direction sought with a large enough effect; inconclusive means small, poorly fitted or top-dose-only effect, or another doubt; inactive means no such curve, though single readings can be large; an effect the other way counts as inactive or inconclusive.

Chain of Rap guanine nucleotide exchange factor 4 (Homo sapiens) (Q8WZA2 whole entry, looked up): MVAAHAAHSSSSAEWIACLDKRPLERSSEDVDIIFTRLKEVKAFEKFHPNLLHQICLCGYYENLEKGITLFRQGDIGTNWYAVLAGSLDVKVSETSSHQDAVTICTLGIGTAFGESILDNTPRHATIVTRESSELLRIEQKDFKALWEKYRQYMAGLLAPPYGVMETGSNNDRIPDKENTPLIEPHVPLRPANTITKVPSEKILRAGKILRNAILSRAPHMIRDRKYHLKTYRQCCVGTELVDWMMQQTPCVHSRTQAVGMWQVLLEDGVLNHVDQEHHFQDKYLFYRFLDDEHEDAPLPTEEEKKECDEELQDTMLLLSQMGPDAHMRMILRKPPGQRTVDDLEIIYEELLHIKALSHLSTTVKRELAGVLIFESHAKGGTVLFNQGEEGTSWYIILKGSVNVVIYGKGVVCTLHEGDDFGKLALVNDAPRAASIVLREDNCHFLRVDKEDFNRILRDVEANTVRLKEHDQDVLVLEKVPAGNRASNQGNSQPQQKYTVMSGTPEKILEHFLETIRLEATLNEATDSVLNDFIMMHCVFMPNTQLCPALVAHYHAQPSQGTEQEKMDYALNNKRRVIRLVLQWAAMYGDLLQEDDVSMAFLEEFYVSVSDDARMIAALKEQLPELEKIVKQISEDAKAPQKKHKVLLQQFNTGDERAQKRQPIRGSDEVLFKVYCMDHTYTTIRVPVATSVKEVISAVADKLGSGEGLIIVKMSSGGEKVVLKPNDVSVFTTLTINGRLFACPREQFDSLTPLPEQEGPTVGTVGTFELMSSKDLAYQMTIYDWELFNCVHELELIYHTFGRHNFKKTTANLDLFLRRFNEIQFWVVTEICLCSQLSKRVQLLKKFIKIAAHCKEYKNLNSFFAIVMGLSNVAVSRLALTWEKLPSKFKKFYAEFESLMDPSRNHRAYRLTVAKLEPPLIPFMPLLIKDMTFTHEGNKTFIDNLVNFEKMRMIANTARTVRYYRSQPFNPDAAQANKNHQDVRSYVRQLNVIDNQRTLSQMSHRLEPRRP
Chain of Rap guanine nucleotide exchange factor 3 (Homo sapiens) (O95398 whole entry, looked up): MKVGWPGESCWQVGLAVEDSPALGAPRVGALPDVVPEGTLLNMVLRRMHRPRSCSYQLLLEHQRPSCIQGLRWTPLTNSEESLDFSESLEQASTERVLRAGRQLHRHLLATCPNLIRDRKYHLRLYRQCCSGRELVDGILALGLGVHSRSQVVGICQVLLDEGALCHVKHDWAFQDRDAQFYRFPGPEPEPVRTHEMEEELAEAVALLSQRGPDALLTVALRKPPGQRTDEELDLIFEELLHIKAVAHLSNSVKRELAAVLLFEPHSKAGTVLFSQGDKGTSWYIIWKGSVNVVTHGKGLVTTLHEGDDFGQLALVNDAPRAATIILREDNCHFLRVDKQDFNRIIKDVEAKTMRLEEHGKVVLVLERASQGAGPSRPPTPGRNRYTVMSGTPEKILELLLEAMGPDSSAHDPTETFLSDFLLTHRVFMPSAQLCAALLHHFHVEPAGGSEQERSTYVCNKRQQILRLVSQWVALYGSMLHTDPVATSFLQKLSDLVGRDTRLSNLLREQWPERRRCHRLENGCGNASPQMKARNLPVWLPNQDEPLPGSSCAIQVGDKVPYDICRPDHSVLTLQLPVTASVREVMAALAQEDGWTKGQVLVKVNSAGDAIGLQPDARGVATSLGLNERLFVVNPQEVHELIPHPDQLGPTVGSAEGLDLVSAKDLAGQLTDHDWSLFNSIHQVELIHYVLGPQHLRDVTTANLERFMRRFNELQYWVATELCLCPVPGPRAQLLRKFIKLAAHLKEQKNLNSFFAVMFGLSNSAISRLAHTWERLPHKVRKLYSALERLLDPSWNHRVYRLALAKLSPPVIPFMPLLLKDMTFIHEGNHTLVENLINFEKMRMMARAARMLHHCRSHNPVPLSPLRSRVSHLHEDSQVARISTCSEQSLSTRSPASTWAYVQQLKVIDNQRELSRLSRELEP

On to `COc1ccccc1Nc1nc(N)nc(CN2CCC(C)CC2)n1`, for which the Potency result in test [1], in test [2], in test [3], in test [4] and in test [5] was “inactive” in each case.
Take `CCOC(=O)c1c(C)[nH]c(CCC(=O)NCc2cccc(OC)c2)c1C`: the Potency result in test [1], in test [2], in test [3], in test [4] and in test [5] was “inactive” in each case.
As for `Nc1ncnc2c1ncn2[C@@H]1O[C@H](C(=O)N[C@H]2c3ccccc3C[C@H]2OC=O)[C@@H](O)[C@H]1O`, the Potency entry in test [1], in test [2], in test [3], in test [4] and in test [5] was “inactive” each time.
Consider `COC(=O)c1cc2oc(C)cc2n1Cc1c(C)cc(C)cc1C`, for which the Potency entry in test [1], in test [2], in test [3], in test [4] and in test [5] was “inactive” in each case.
As for `CCOc1ccc(CCNc2ncnc3onc(-c4ccc(Cl)cc4)c23)cc1OCC`, the Potency result in test [1], in test [2], in test [3], in test [4] and in test [5] was “inactive” throughout.
In the case of `CC(Sc1nncn1C)C(=O)Nc1nnc(C(C)C)s1` (stereo not given), the Potency result in test [1], in test [2], in test [3], in test [4] and in test [5] was “inactive” throughout.
Take `O=c1cc(O)c2sc3nc(-c4cccnc4)cc(C(F)(F)F)c3c2[nH]1`: the Potency result in test [1], in test [2], in test [3], in test [4] and in test [5] was “inactive” in each case.
For the compound `Cc1ccc(-c2sc(-c3ccccc3)nc2CC(=O)Nc2ccccc2F)cc1`, the Potency entry in test [1], in test [2], in test [3], in test [4] and in test [5] was “inactive” throughout.
With `CCC(C)N(C(=O)COC(=O)C1CCN(S(=O)(=O)c2ccc(C)c(C)c2)CC1)C1CCS(=O)(=O)C1` (stereo not given), the Potency result in test [1], in test [2], in test [3], in test [4] and in test [5] was “inactive” throughout.
Regarding `COc1ccc(CN2C(=O)CN(S(C)(=O)=O)CC2(C)C(=O)Nc2c(C)cccc2C)cc1OC` (stereo not given), the Potency result in test [1], in test [2] and in test [4] was “inactive” each time. Besides, the activation in test [3] is 5.79% [at 17.1 µM, percent relative to cAMP agonist control]. Besides, the activity change, negative = inhibition in test [5] is -5.99% [at 30.8 µM].
Regarding `COc1cc(/C=C/C(=O)OCC(=O)Nc2oc(C)c3c(C)n[nH]c(=O)c23)ccc1OC(F)F`, the Potency entry in test [1], in test [2], in test [3], in test [4] and in test [5] was “inactive” throughout.
Consider `c1ccc(CN(Cc2ccccc2)c2c3c(nc4ncnn24)CCC3)cc1`, for which the Potency result in test [1], in test [2], in test [3], in test [4] and in test [5] was “inactive” throughout.
Turning to `COc1cc(O)cc(O)c1C(=O)/C=C/c1ccccc1`, the Potency in test [1] is 67.5 µM (active). The Potency result in test [2], in test [3], in test [4] and in test [5] was “inactive” each time.
Regarding `CN(C)CC/C=C1/c2ccccc2Sc2c(O)cc(Cl)cc21`, the Potency result in test [1], in test [2], in test [3], in test [4] and in test [5] was “inactive” in each case.
With `COc1ccc(C(Sc2ccccc2)c2ccccc2)cc1OC` (stereo not given), the Potency result in test [1], in test [2], in test [3] and in test [5] was “inactive” throughout. Further, in test [4], the Potency is 21.3 µM (active).
On to `O=C(O)c1ccc(S(=O)(=O)/N=C2\C=C(Nc3ccccc3F)C(=O)c3ccccc32)cc1`, for which the Potency in test [1] is 30.1 µM (active). For the same compound, the Potency entry in test [2], in test [3], in test [4] and in test [5] was “inactive” in each case.
Consider `O=C(CCNC(=O)c1ccccc1Cl)NCC(c1ccc(F)cc1)N1CCOCC1` (stereo not given), for which the Potency result in test [1], in test [2], in test [3], in test [4] and in test [5] was “inactive” in each case.
As to `c1ccc(N2[C@@H]3c4ccccc4C[C@H]2c2ccccc23)cc1`, the Potency result in test [1], in test [2] and in test [4] was “inactive” throughout. In addition, the activation in test [3] is 8.36% [at 17.1 µM, percent relative to cAMP agonist control]. For the same compound, the activity change, negative = inhibition in test [5] was -11.2% [at 30.8 µM].
On to `Cc1ccc2c(c1)C=CC(C#N)N2C(=O)c1ccccc1` (stereo not given), for which the Potency entry in test [1], in test [2], in test [3], in test [4] and in test [5] was “inactive” each time.
With `COC(=O)c1cc2oc(C)cc2n1Cc1cccc(Cl)c1`, the Potency entry in test [1], in test [2], in test [3], in test [4] and in test [5] was “inactive” each time.
Regarding `Cc1ccc(N(Cc2cccs2)C(=O)c2ccccc2)cc1`, the Potency result in test [1], in test [2], in test [3], in test [4] and in test [5] was “inactive” in each case.
`CCOC(=O)c1sc2nc(-c3ccco3)c3c(c2c1N)CC(C)(C)OC3`: the Potency in test [1] was 44.7 µM (active). Moreover, the Potency entry in test [2] and in test [4] was “inactive” throughout. Moreover, the activation in test [3] is 7.15% [at 17.1 µM, percent relative to cAMP agonist control]. The activity change, negative = inhibition in test [5] is -5.49% [at 30.8 µM].
`COc1cc(/C=C/CNC[C@H]2O[C@@H](n3cnc4c(=O)[nH]c(N)nc43)[C@H](O)[C@@H]2O)ccc1O`: the Potency result in test [1], in test [2], in test [3], in test [4] and in test [5] was “inactive” in each case.
Turning to `Cc1cc(N)c2cc(NC(=O)/C=C/c3ccccc3Cl)ccc2n1`, the figures for the Potency in test [1], in test [2] and in test [3] were 37.9 µM (active), 100 µM (active) and 56.2 µM (active), respectively. Further, the Potency entry in test [4] and in test [5] was “inactive” in each case.
With `COCCn1c(=N)c(C(=O)NC2CCCC2)cc2c(=O)n3cc(C)ccc3nc21`, the Potency result in test [1], in test [2], in test [3], in test [4] and in test [5] was “inactive” each time.
As for `Cc1cc(Cl)ccc1-n1c(CCC(=O)O)ccc1-c1cccs1`, the Potency result in test [1], in test [2], in test [3], in test [4] and in test [5] was “inactive” in each case.
Regarding `Cc1ccc(S(=O)(=O)Nc2cc(=O)[nH]c(SCC(=O)Nc3cccc(C)c3)n2)cc1`, the Potency result in test [1], in test [2] and in test [4] was “inactive” throughout. Moreover, the activation in test [3] was 4.73% [at 17.1 µM, percent relative to cAMP agonist control]. Moreover, the activity change, negative = inhibition in test [5] was -4.46% [at 30.8 µM].
As to `COc1ccccc1C(CC(=O)N1CCCC1)c1ccc2c(c1)OCO2` (stereo not given), the Potency result in test [1], in test [2] and in test [4] was “inactive” throughout. Further, the activation in test [3] was 2.08% [at 17.1 µM, percent relative to cAMP agonist control]. The activity change, negative = inhibition in test [5] is -9.86% [at 30.8 µM].
`NC(=O)COC(=O)/C=C/c1ccc2ccccc2n1`: the Potency result in test [1], in test [2], in test [3], in test [4] and in test [5] was “inactive” in each case.
For `COc1cc(C)cc(C(=O)C=Cc2ccccc2)c1O`, the Potency entry in test [1], in test [2] and in test [4] was “inactive” throughout. Moreover, the activation in test [3] was 3.76% [at 17.1 µM, percent relative to cAMP agonist control]. Also, in test [5], the activity change, negative = inhibition was 12.7% [at 30.8 µM].
Turning to `O=C(O)c1ccc(NC2=C/C(=N/S(=O)(=O)c3cccs3)c3ccccc3C2=O)cc1`, the Potency in test [1] was 60.1 µM (active). The Potency entry in test [2], in test [3], in test [4] and in test [5] was “inactive” each time.
Regarding `CCN(CC)c1ccc2cc(-c3nc(-c4ccccc4F)no3)c(=O)oc2c1`, the Potency entry in test [1] and in test [5] was “inactive” in each case. Moreover, the Potency in test [2] was 50.1 µM (active); in test [3], 5.01 µM (active); in test [4] it was 4.78 µM (active).
For the compound `Cc1ccc2c(c1)CCCN2C(=O)c1cc(C)c(C)s1`, the Potency result in test [1], in test [2], in test [3] and in test [5] was “inactive” in each case. Besides, in test [4], the outcome was “inactive [at 12.7 µM]”.
On to `CCOC(=O)Cc1nn(Cc2ccccc2)c(=O)c2ccccc12`, for which the Potency entry in test [1], in test [2], in test [3], in test [4] and in test [5] was “inactive” throughout.
With `Cc1ccc(C(=O)NCCCNC(=O)c2ccco2)cn1`, the Potency result in test [1], in test [2], in test [3], in test [4] and in test [5] was “inactive” throughout.
Consider `COC(=O)c1ccc(/C=C2\CCn3c2nc2cc(C(=O)O)ccc2c3=O)cc1`, for which the Potency result in test [1], in test [2], in test [3], in test [4] and in test [5] was “inactive” throughout.
On to `COc1ccccc1-c1ccc(Nc2cccc(C(F)(F)F)c2)nn1`, for which the Potency result in test [1], in test [2], in test [3], in test [4] and in test [5] was “inactive” throughout.
Take `COc1ccccc1Sc1nc(-c2ccccc2)ncc1OC`: the Potency entry in test [1], in test [2] and in test [4] was “inactive” in each case. For the same compound, the activation in test [3] was 11.6% [at 17.1 µM, percent relative to cAMP agonist control]. For the same compound, the activity change, negative = inhibition in test [5] was 8.06% [at 30.8 µM].
Turning to `CCC(=O)N1N=C(c2cccs2)CC1c1ccc(OC)cc1` (stereo not given), the Potency result in test [1], in test [2], in test [3], in test [4] and in test [5] was “inactive” throughout.

These data come from PubChem BioAssay (NCATS).
